# Values joined by “and” are separate entries in the source; they are usually repeats but may differ in a detail not shown here. Equal entries are not always repeated. Inconclusive results are not listed. Active and inactive are the calls of the source. Calls come from the whole dose curve; as a rule, active = well fitted cell-killing curve with a large enough effect; inconclusive = small, poorly fitted or top-dose-only effect, or effect the other way; inactive = no such curve, though single readings can be large or run the other way.
# Test: Viability qHTS for spleen associated tyrosine kinase inhibitor (SYKi) naive MV4-11 cells (AID 1963823); note: nearly all actives have a fitted effect of over 40% in size
# Details: MV4-11 AML viability, CellTiter-Glo luminescence, 72 h; series mostly up to 45 µM; viability (% of control): at the top concentration
# In short: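 CellTiter-Glo luminescence, 10 min room-temperature incubation, gave viability. Cells: naive MV4-11 (500/well), treated 72 hr at 37 C, 5% CO2.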
# Potency is the fitted concentration of half-maximal effect.
SMILES,viability (% of control),Potency
Cc1ncsc1CCCl,78.5% (inactive),
Cc1nnc2n1-c1sc(CCC(=O)N3CCOCC3)cc1C(c1ccccc1Cl)=NC2,87.5% (inactive),
CNCC(O)c1ccc(O)cc1 (centres undefined),,inactive
CCN1CCN(C(=O)Cc2ccc(Nc3ncc(F)c(Nc4ccc(C(=O)Nc5ccccc5Cl)cc4)n3)cc2)CC1,,0.468 µM (active)
CCCC[N+]1(C)[C@H]2CC(OC(=O)[C@H](CO)c3ccccc3)C[C@H]1[C@H]1O[C@H]12 (some centres undefined),104% (inactive),
C[C@@H]1CN(Cc2ccc(F)cc2)CCN1C(=O)COc1ccc(Cl)cc1NC(N)=O,,0.934 µM (active)
CC1(N2CCC(n3c([C@@H]4CCCNC4)nc4ccccc43)CC2)CCCCCCC1,,6.51 µM (active)
O=S(=O)(F)Cc1ccccc1,73.4% (inactive),
CC(C)NCC(O)c1ccc(N)c(C#N)c1 (centres undefined),60.3% (inactive),
COC[C@H]1OC(=O)c2coc3c2[C@@]1(C)C1=C(C3=O)[C@@H]2CC[C@H](O)[C@@]2(C)C[C@H]1OC(C)=O,,1.66 µM (active)
O=C(O)C(Cl)Cl,,inactive
O=C(O)CCCc1ccc(N(CCCl)CCCl)cc1,78% (inactive),
CCC(=O)O[C@@H]1C=C2CCC3C(CCC4(C)C3CC[C@@H]4OC(=O)CC)C2CC1 (some centres undefined),65.2% (inactive),
O=c1cccc2n1CC1CNC[C@H]2C1,93.8% (inactive),
O=C(CCl)c1ccc(Cl)cc1Cl,82.5% (inactive),
CCC1(c2ccc(N)cc2)CCC(=O)NC1=O (centres undefined),111% (inactive),
COC[C@H]1OC(=O)c2coc3c2[C@@]1(C)C1=C(C3=O)C2CCC(=O)[C@@]2(C)C[C@H]1OC(C)=O (some centres undefined),,14.6 µM (active) and 3.32 µM (active)
COc1ccc(N(C(=O)Oc2c(C)cccc2C)c2ccnc(Nc3ccc(N4CCN(C)CC4)cc3)n2)c(OC)c1,,1.48 µM (active)
CC(=O)OC1(c2ccccc2)CCN(CCc2ccccc2)CC1,,39.3 µM (active)
CCOP(=O)(OCC)C(C)NC(=O)N(CCCl)N=O (centres undefined),63.8% (inactive),

SMILES,viability (% of control),Potency
CC1(C)C(=O)N(c2ccc(C#N)c(C(F)(F)F)c2)C(=S)N1Cc1ccc(-c2cn[nH]n2)cc1,,16.6 µM (active)
Oc1cc(Cl)ccc1Oc1ccc(Cl)cc1Cl,,19.7 µM (active)
NCCc1cc(O)c(O)cc1O,69.2% (inactive),
COC[C@@H](NC(C)=O)C(=O)NCc1ccccc1,,inactive
COc1cc(CC(C)N)c(OC)cc1Br (centres undefined),,12.7 µM (active)
CC(C)N(CCNC(=O)CN1CCCC1=O)C(C)C,79.9% (inactive),
N=c1c2c(-c3ccccc3)c(-c3ccccc3)n(Cc3ccccc3)c2ncn1C1CCC(O)CC1 (centres undefined),,0.525 µM (active)
Oc1ccc(Cl)cc1,67.3% (inactive),
O=C(Nc1ccncc1)C(=O)c1cn(Cc2ccc(Cl)cc2)c2ccccc12,,0.132 µM (active)
CCN1CCCC1CNC(=O)C(O)(c1ccccc1)c1ccccc1 (centres undefined),71.2% (inactive),
CC(C)=C[C@@H]1[C@@H](C(=O)OCc2coc(Cc3ccccc3)c2)C1(C)C,68.3% (inactive),
O=c1[nH]c2ccccc2n1C1CCN(Cc2ccc(-c3[nH]c4cc5ncnc5cc4nc3-c3ccccc3)cc2)CC1,,14.8 µM (active)
CCC1(C2=NCCN2)Cc2ccccc2O1 (centres undefined),81.4% (inactive),
C[C@]12CC[C@@H]3c4ccc(OC(=O)N(CCCl)CCCl)cc4CC[C@H]3[C@@H]1CC[C@@H]2OP(=O)(O)O,,inactive
O=C(O)c1nn(Cc2ccc(Cl)cc2Cl)c2ccccc12,,inactive
COc1ccc(C(=O)c2c(C)n(CCN3CCOCC3)c3cc(I)ccc23)cc1,,13.2 µM (active)
N[C@@H](Cc1ccc(Oc2cc(I)c(O)c(I)c2)c(I)c1)C(=O)O,69.4% (inactive),
Clc1cccc(SC2CCNCC2)n1,77% (inactive),
COc1ccc(C(=O)N2CCCC2=O)cc1,,inactive

# — PubChem BioAssay (NCATS)
